{"source": "PubChem BioAssay AID720709", "about": "(National Center for Advancing Translational Sciences (NCATS), 2013)", "note": "In all, about 360,000 compounds went through this assay and about 520 (0.14%) were called active. Roughly 3% stayed inconclusive and do not appear here. The sample holds actives, similar compounds and a random draw of the others, so the mix is not that of the screen. Unmarked numbers belong to inactive results. Calls come from the whole dose curve; as a rule, active = well fitted inhibition curve with a large enough effect; inconclusive = small, poorly fitted or top-dose-only effect; inactive = no such curve, though single readings can be large or run the other way. Potency is the fitted concentration of half-maximal effect."}
{"target": "Rap guanine nucleotide exchange factor 3 (Homo sapiens) (UniProt O95398)", "sequence (O95398 whole entry, looked up)": "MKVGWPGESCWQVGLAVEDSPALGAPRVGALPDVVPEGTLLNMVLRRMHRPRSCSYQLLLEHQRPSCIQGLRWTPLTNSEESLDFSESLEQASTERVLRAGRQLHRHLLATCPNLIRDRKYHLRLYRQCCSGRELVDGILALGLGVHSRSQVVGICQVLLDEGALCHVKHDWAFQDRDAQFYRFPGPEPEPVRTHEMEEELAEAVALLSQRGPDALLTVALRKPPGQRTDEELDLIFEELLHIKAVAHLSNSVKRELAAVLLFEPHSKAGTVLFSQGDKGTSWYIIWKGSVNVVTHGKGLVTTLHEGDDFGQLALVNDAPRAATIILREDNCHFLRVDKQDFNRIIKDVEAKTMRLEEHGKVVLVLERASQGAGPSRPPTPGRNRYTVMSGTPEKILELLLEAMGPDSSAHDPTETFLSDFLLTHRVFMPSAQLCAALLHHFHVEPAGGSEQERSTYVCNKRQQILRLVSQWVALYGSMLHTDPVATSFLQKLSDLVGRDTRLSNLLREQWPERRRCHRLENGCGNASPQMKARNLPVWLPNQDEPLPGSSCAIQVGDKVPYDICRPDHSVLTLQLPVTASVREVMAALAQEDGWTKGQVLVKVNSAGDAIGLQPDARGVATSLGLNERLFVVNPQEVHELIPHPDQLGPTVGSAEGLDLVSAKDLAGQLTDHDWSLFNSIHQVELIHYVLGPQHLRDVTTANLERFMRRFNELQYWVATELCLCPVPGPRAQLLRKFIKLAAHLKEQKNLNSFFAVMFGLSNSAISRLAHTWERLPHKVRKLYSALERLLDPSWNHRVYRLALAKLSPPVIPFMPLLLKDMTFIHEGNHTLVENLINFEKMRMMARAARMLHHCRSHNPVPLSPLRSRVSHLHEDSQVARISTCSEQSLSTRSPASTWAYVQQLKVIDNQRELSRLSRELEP", "assay": "qHTS for Antagonist of cAMP-regulated guanine nucleotide exchange factor 3 (EPAC1): primary screen; note: nearly all actives have a fitted effect of over 50% in size;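 for activity change, negative = inhibition: plate controls were vehicle for no effect and positive control for full effect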", "details": "EPAC1 GEF assay, Rap1b-BODIPY-GDP exchange fluorescence; series mostly up to 115 µM; activity change, negative = inhibition: at the top concentration", "description": "In multi-cellular eukaryotic organisms, the effects of cAMP are transduced by two ubiquitously-expressed intracellular cAMP receptors, the classic protein kinase A/cAMP-dependent protein kinase (PKA/cAPK) and the more recently discovered exchange protein directly activated by cAMP/cAMP-regulated guanine nucleotide exchange factor (EPAC/cAMP-GEF). Both PKA and EPAC are ubiquitously expressed in all tissues, and an increase in intracellular cAMP levels will lead to the activation of both PKA and EPAC. Therefore, careful dissections of the individual role and relative contribution of EPAC and PKA within the overall cAMP signaling in various model systems are critical for further elucidating the mechanism of cAMP signaling. To date no EPAC-specific antagonists and agonist, as well as isoform-specific agonists have been reported, and developing EPAC-specific pharmacological probes to determine the physiological functions that EPAC play in the overall cAMP-mediated signaling remains a major challenge within the research field. Furthermore, identified regulators of EPAC may lead to new mechanism-based therapeutic strategies specifically targeting the EPAC / cAMP-signaling components as EPAC has been implicated to play important roles in major human pathological conditions such as diabetes, heart disease, and cancer. This qHTS will be used to screen the Molecular Libraries Small Molecule Repository (MLSMR) as a concentration-titration series using the NCGC unique quantitative screening (qHTS) platform to find inhibitors for EPAC1. In addition, this assay will also be used as a counterscreen for the EPAC2 qHTS. This fluorescent based assay is developed and validated for EPAC1 that measures exchange using EPAC effector Rap1 complex with BODIPY-GDP, a GDP analog with a tethered fluorophores. Inhibitors are identified by monitoring the change in fluorescence signal as the exchanged free BODIPY-GDP has a reduced fluorescence compared to Rap1-bound BODIPY-GDP. Decrease in signal (inhibition) is the desired outcome for the EPAC1 antagonist while no activity in this assay is desired for the EPAC2 antagonist counterscreen. de Rooij, J., Zwartkruis, F. J., Verheijen, M. H., Cool, R. H., Nijman, S. M., Wittinghofer, A., and Bos, J.L. (1998) Nature 396, 474-477 [2] Kawasaki, H., Springett, G. M., Mochizuki, N., Toki, S., Nakaya, M., Matsuda, M., Housman, D. E., and Graybiel, A. M. (1998) Science 282, 2275-2279 NIH Chemical Genomics Center [NCGC] NIH Molecular Libraries Probe Centers Network [MLPCN] MLPCN Grant: NS066510 Assay Submitter (PI): Xiaodong Cheng, The University of Texas, Medical Branch\nBriefly, three uL of reagents (100 nM EPAC1, 250 nM RAP1B-BODIPY-GDP, 50 uM GDP) were dispensed into a 1536-well Greiner black solid-bottom medium binding assay plate. Controls and test compounds (23 nL) were transferred to the plate via a Kalypsys pin tool equipped with a 1536-pin array. The plates were centrifuged at 1,000 rpm for 15 seconds followed by 5 minute incubation at room temperature. The assay plates were read at 5 minute intervals for 30 minutes in the ViewLux plate reader using 480nm excitation and 540nm emission filters. The results were normalized to the […] positive control ATA and DMSO.", "units": {"activity change, negative = inhibition": "%"}}
{"molecule": "Oc1cccc2cc(-c3ccncc3)cnc12", "activity change, negative = inhibition": 3.21}
{"molecule": "CCC(C)Cn1c(O)cc2nn(-c3nc4ccccc4s3)c(=O)c-2c1C", "note": "(centres undefined)", "Potency": "50.1 µM (active)"}
{"molecule": "COC(=O)C[C@H]1C=C[C@@H](NS(=O)(=O)c2ccc(C)cc2)[C@@H](CO)O1", "activity change, negative = inhibition": 14}
{"molecule": "CC1(C(=O)NCc2ccccc2)CSCC(=O)N1CCCn1ccnc1", "note": "(centres undefined)", "activity change, negative = inhibition": 0.234}
{"molecule": "C#CCNC(=O)C[C@@H]1C[C@@]2(C(=O)OCC)CCCC=C2N(Cc2ccco2)C1=O", "activity change, negative = inhibition": -7.54}
{"molecule": "O=C(OC1CC2CC1[C@H]1CCCCN1C2=O)N1CCOCC1", "note": "(some centres undefined)", "activity change, negative = inhibition": 2.08}
{"molecule": "C=C1C(=O)[C@]23C[C@H]1CCC2[C@@]1(C)C(C[C@@H]3O)[C@](C)(C(=O)O)CC[C@@H]1O", "note": "(some centres undefined)", "activity change, negative = inhibition": -21.7}
{"molecule": "CC(C)(O)C1=C[N+](=O)CC=C1", "activity change, negative = inhibition": 9.18}
{"molecule": "CCOC(=O)[C@]12CCCC=C1N(CCC1=CCCCC1)C(=O)[C@H](CC(=O)N1CCN(C(=O)c3ccco3)CC1)C2", "activity change, negative = inhibition": 1.32}
{"molecule": "CCC(=O)N1Cc2cc(C(=O)NCc3cccc(F)c3)nc(-c3cccc(C4=CCCC4)c3)c2[C@H]1CCO", "activity change, negative = inhibition": -8.22}
{"molecule": "CC(C)OC(=O)CC(=O)CC(O)c1cccc([N+](=O)[O-])c1", "note": "(centres undefined)", "activity change, negative = inhibition": 10.8}
{"molecule": "CCCCCn1nnnc1-c1nc2cc3ccccc3cc2[nH]c1=O", "activity change, negative = inhibition": -10.4}
{"molecule": "CC1CN(C(=O)c2ccccc2NS(=O)(=O)c2cccc([N+](=O)[O-])c2)CC(C)O1", "note": "(centres undefined)", "activity change, negative = inhibition": -6.5}
{"molecule": "CCOc1ccc(CCN2C(=S)N([C@@H](CC(C)C)CN3CCC[C@@H]3CN3C(=S)NC[C@@H]3Cc3ccc(O)cc3)C[C@@H]2Cc2ccc(O)cc2)cc1", "activity change, negative = inhibition": -20.9}
{"molecule": "CCOC(=O)[C@]12CCCC=C1N(CCC1=CCCCC1)C(=O)[C@H](CC(=O)N1CCOCC1)C2", "activity change, negative = inhibition": -4.03}
{"molecule": "CCOC(=O)[C@]12CCCC=C1N(CCC1=CCCCC1)C(=O)[C@H](CC(=O)N1CCSCC1)C2", "activity change, negative = inhibition": -11.1}
{"molecule": "C#CCOCCOCCOCCNc1nc(N2CCN(C(=O)C([C@@H](C)O)n3cc([C@@H](N)CCCCN)nn3)CC2)nc(N2CCN(C(=O)[C@H](CCCCN)n3cc(CN)nn3)CC2)n1", "note": "(some centres undefined)", "activity change, negative = inhibition": 11}
{"molecule": "COc1cc(OC)cc(C2=Cc3ccccc3C(CC(=O)c3ccco3)N2c2ccc(-c3cnc(OC)nc3)cc2)c1", "note": "(centres undefined)", "activity change, negative = inhibition": -2.98}
{"molecule": "CCC(C(=O)NCc1ccccc1)n1c(Cc2cc(F)cc(F)c2)nc2ccccc21", "note": "(centres undefined)", "activity change, negative = inhibition": -11.9}
{"molecule": "CC1(C)OC(=O)C2=C(C[C@@H](C3CCCC3)O[C@@H]2c2ccc(Cl)cc2)O1", "activity change, negative = inhibition": -10.6}
{"molecule": "CN1CCN(c2ccc3c(c2)OC[C@H](Cc2ccccc2)NS3(=O)=O)CC1", "activity change, negative = inhibition": -10.2}
{"molecule": "Cc1ccc(S(=O)(=O)N2CCC(=O)N([C@H](COCc3ccccc3)C(C)C)CC2)cc1", "activity change, negative = inhibition": 9.8}
{"molecule": "COc1ccc(C(C(=O)NCc2ccccc2)n2c(=O)c(-c3ccccc3)nc3ccccc32)cc1", "note": "(centres undefined)", "activity change, negative = inhibition": -4.62}
{"molecule": "CCOc1ccc(CC(=O)Nc2ccc(S(=O)(=O)Nc3cc(C)on3)cc2)cc1OCC", "activity change, negative = inhibition": 4.44}
{"molecule": "CCOc1ncccc1C(=O)NNC(=O)c1cccc(S(=O)(=O)Nc2ccccc2OC)c1", "activity change, negative = inhibition": 11.9}
{"molecule": "Cc1c(C(=O)OCC(=O)N2CCCC2=O)oc2ccccc12", "Potency": "79.4 µM (active)"}
{"molecule": "O=C1Nc2ccccc2-n2nnnc2C1N1CCN(c2cccc(C(F)(F)F)n2)CC1", "note": "(centres undefined)", "activity change, negative = inhibition": -11.1}
{"molecule": "Cc1cc(Br)cn2c(Cc3ccccc3C(F)(F)F)c(-c3ccc(Cl)cc3)nc12", "activity change, negative = inhibition": -8.75}
{"molecule": "CCCc1nc2ccccc2n1C(C)C(=O)NC(C)(C)C", "note": "(centres undefined)", "activity change, negative = inhibition": 1.55}
{"molecule": "COc1ccc(CC(N)c2csc(NC(=O)NC(c3ccccc3)c3ccccc3)n2)cc1", "note": "(centres undefined)", "activity change, negative = inhibition": -11.6}
{"molecule": "CC1Cc2[nH][nH]c(=O)c2C(C2CCCC2)O1", "note": "(centres undefined)", "activity change, negative = inhibition": -1.95}
{"molecule": "CCCCc1c(-c2ccc(Cl)cc2)ncn1CCc1ccccc1OC", "activity change, negative = inhibition": -17.1}
{"molecule": "COC(=O)[C@@]1(Sc2ccc(C)cc2)CC(=O)N(c2cccc(SC)c2)[C@@H]1c1ccccc1", "activity change, negative = inhibition": -16}
{"molecule": "COc1cccc(CNC(=O)[C@@H]2CCCN2C(=O)[C@@H]2CCCN2C(=O)c2ccccc2)c1", "activity change, negative = inhibition": -7.07}
